These results are taken from PubChem BioAssay AID2401 (Southern Research Specialized Biocontainment Screening …, 2010).

Hit rate of the full screen: of about 2,200 compounds, about 530 (24%) were called active.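 How the source made its calls: active means inhibition above a set limit at one or more concentrations of the dose series; inactive means inhibition under that limit at every dose.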 Not all results are given here. Results with a measured potency or affinity are listed apart.

The experiment is described as follows: S. Typhimurium nonspecific reporter signal inhibition – Salmonella Typhimurium, GFP fluorescence, counter-screen for PhoP regulon inhibitor project, dose response (AID 2401).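 Further: S. typhimurium with Mg-insensitive nmpC-GFP reporter grown at 10 µM Mg2+; drop in reporter fluorescence reflects general culture growth inhibition.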 To be noted: 4 h; series mostly up to 150 µM.
For `Cc1ccc(S(=O)(=O)N(CC(=O)N=Nc2c(O)[nH]c3ccccc23)c2ccc(C)c(C)c2)cc1`, the call was inactive.

In the case of `Cc1ccccc1C(=O)N(C)Cc1ccccc1`, the compound was classed as inactive.

With `CCc1nc2cc(Cl)c(Cl)cc2[nH]1`, the compound was called inactive.

For `Cc1ccc(S(=O)(=O)c2cn(Cc3ccc(F)cc3)c3cc4c(cc3c2=O)OCO4)cc1`, the outcome was inactive.

Turning to `O=C(O)c1cc(NCc2ccc3c(c2)OCO3)ccc1N1CCOCC1`, the outcome was inactive.

`O=C(Cn1nc(Cc2cccnc2)c2ccccc2c1=O)NCc1ccc2c(c1)OCO2`: the call was inactive.

In the case of `CCn1cc(C(=O)O)c(=O)c2cc(Br)ccc21`, the call was inactive.

Take `COc1ccc(OC)c(-c2cc(C(=O)Nc3c(C)nn(Cc4ccccc4)c3C)no2)c1`: the call was inactive.

In the case of `CCS(=O)(=O)Nc1cc(C(=O)OC)ccc1C(=O)OC`, the outcome was inactive.

For `Cn1nnnc1SCC(=O)NC1CCCCC1`, the compound was called inactive.

Regarding `COC(=O)c1ccc(NC(=S)Nc2ccc3ccccc3c2)cc1`, the call was inactive.

Turning to `Cc1nn2c(=O)cc(CSc3nc4ccccc4[nH]3)nc2s1`, the result was inactive.

Regarding `CCn1ncc(/C=C/C(=O)NCc2cn(C)nc2C)c1C`, the compound was classed as inactive.

For the compound `COc1ccc(S(=O)(=O)N2CCN(Cc3ccccc3)CC2)cc1`, the compound was called inactive.

With `CCN(CC)S(=O)(=O)c1ccc2[nH]cc(C(=O)NCCc3ccccc3)c(=O)c2c1`, the compound was called inactive.

Consider `CN(c1ccccc1)S(=O)(=O)c1ccc(C(=O)Nc2nnc(-c3ccc(F)cc3)o2)cc1`, for which the call was inactive.

`Cc1ccc(C)c(NC(=O)C(Sc2nnc(-c3cccs3)o2)c2ccccc2)c1` (centres undefined): the compound was classed as inactive.

As to `Oc1ccc(Br)cc1-c1nc2cnccn2c1NC1CCCCC1`, the compound was classed as inactive.

For `O=C(Nc1ccccn1)NC1CCCCC1`, the outcome was inactive.

Consider `COc1ccc(N2C(=O)C3CCCN3C2c2cccc(C)c2)cc1Cl` (centres undefined), for which the outcome was inactive.

For `O=C(/C=C/c1ccco1)N/C(=C\c1ccccc1)C(=O)NCCc1nc2ccccc2[nH]1`, the result was inactive.

On to `Cc1ccccc1Nc1nnc(SCC(=O)NC2CCCc3ccccc32)s1` (centres undefined), for which the call was inactive.

As for `CC(C(=O)NC1CCCc2ccccc21)N1CCN(Cc2ccc3c(c2)OCO3)CC1` (centres undefined), the result was inactive.

As to `Cc1ccc(CNc2oc(-c3cccs3)nc2C#N)cc1`, the compound was classed as inactive.

On to `CN(CC(=O)N1CCN(c2ccccn2)CC1)S(=O)(=O)c1ccc2ccccc2c1`, for which the compound was called inactive.

For the compound `COc1ccc(C2C(C#N)=C(N)OC3=C2C(=O)CCC3)cc1Cn1cc([N+](=O)[O-])cn1` (centres undefined), the compound was classed as inactive.

In the case of `COc1ccc(Nc2nnc(SCc3cn4c(C)cccc4n3)s2)cc1`, the compound was called inactive.

In the case of `Cc1cc(N/N=C/c2cccc(Cl)c2)nc(NCc2ccccc2)n1`, the result was inactive.

Regarding `Clc1ccc(Nc2ccc(NCc3ccccc3)nn2)cc1`, the call was inactive.

As to `Cc1ccc(NC(=O)CSc2nnc(C3CCCCC3)n2N)cc1F`, the compound was called inactive.

On to `CCOc1ccc2nc(COC(=O)c3ccco3)c(C(C)=O)[n+]([O-])c2c1`, for which the outcome was inactive.

On to `O=C(Nc1ccc(Br)cc1)c1ccc(F)c(S(=O)(=O)NCc2cccs2)c1`, for which the outcome was inactive.

On to `NCCCCCc1nnc(SCc2ccc(Cl)c(Cl)c2)o1`, for which the compound was called inactive.

For the compound `O=C(Cn1cc[n+](CC(=O)c2ccccc2)c1)c1ccccc1`, the call was inactive.

Turning to `CC(C)(C)c1n[nH]c(=S)n(/N=C/c2cccs2)c1=O`, the result was inactive.

Turning to `N#CC1=C(N)SC(N)=C(C#N)C1c1ccc([N+](=O)[O-])cc1`, the outcome was inactive.

As to `Cc1cc(Oc2ccc(-c3nnc(-c4ccccc4)o3)cc2[N+](=O)[O-])ccc1Cl`, the call was inactive.

Turning to `Cc1ccccc1OCCSCc1nc2ccccc2[nH]1`, the call was inactive.

Consider `O=C(CCN1C(=O)c2ccccc2S1(=O)=O)Nc1ccc2c(c1)OCCO2`, for which the outcome was inactive.

For the compound `COc1ccc(OC)c(S(=O)(=O)N2c3cc(F)ccc3CCC2C)c1` (centres undefined), the call was inactive.

On to `O=C(NNc1c2ccccc2nc2ccccc12)c1cccc(O)c1`, for which the compound was classed as inactive.

On to `CC1(C)CC(=O)c2c(nc3ccccc3c2N)C1`, for which the compound was called inactive.

As for `Nc1nnc(SCc2ccc(F)cc2Cl)s1`, the compound was called inactive.

With `CNC(=O)CN(c1ccc(F)cc1)S(=O)(=O)c1cc(C)ccc1OC`, the outcome was inactive.

Take `CN1CCCC(OC(=O)CCCC(=O)OC2CCCN(C)C2)C1` (centres undefined): the result was inactive.

For `Cc1ccc2[nH]c3c(=O)n(CCc4cnc[nH]4)cnc3c2c1`, the outcome was inactive.

For `Cc1ccc(C(=O)COC(=O)CNS(=O)(=O)c2ccccc2)cc1[N+](=O)[O-]`, the result was inactive.

Regarding `CC(C)n1cc(C(=O)N2CCCC(N3CCN(c4ccc(F)cc4)CC3)C2)cn1` (centres undefined), the outcome was inactive.

As to `CCn1cc(C(C)(C)C)c(C#N)c1NC(C)=O`, the compound was classed as inactive.

Turning to `O=C(NC1CCCCC1)n1c(=O)oc2ccc(Cl)cc21`, the call was inactive.

Regarding `O=C(CCN1C(=O)C2C3C=CC(C3)C2C1=O)N1CCN(c2cccc(Cl)c2)CC1` (centres undefined), the compound was called inactive.

`Cc1cccc(OCC(=O)N(Cc2cccs2)C2CCS(=O)(=O)C2)c1C` (centres undefined): the call was inactive.

In the case of `CC(C)Oc1cccc(C(=O)NC(=S)Nc2ccccc2)c1`, the outcome was inactive.

Turning to `CC(C)OC(=O)c1ccc(NC(=O)c2ccccc2)cc1`, the outcome was inactive.

For the compound `COc1ccc(Oc2coc3cc(OC(=O)c4cccs4)ccc3c2=O)cc1`, the outcome was inactive.

As for `COC(=O)c1ccc(NC(=O)c2ccc(N(C)S(C)(=O)=O)cc2)cc1`, the outcome was inactive.

On to `O=C(CCCCCNc1nc(=S)[nH]c2ccccc12)NCCc1c[nH]c2ccccc12`, for which the compound was called inactive.

With `O=C(NNC(=O)c1ccccc1-n1cccc1)c1ccc(Cl)c(Cl)c1`, the result was inactive.

Consider `Cc1ccccc1NC(=S)N(CCCN1CCOCC1)Cc1ccccn1`, for which the result was inactive.

In the case of `CCN1CCN(C(=O)c2ccc(COc3ccc(Cl)cc3)o2)CC1`, the compound was classed as inactive.

As for `CCOc1ccc(/C=N/O)cc1`, the call was inactive.

Consider `CCOc1ccc(CCNC(=O)c2cc3sc(Cl)cc3n2C)cc1OCC`, for which the compound was called inactive.

As for `COc1ccc(C)cc1C(=O)CCC(=O)Nc1ccccc1N1CCOCC1`, the compound was called inactive.

Regarding `C#CCOc1ccc(/C=N/O)cc1Cl`, the compound was classed as inactive.

Regarding `COc1ccc(C(C(=O)NC2CCCC2)N(C(=O)c2ccoc2C)c2cc(C)cc(C)c2)cc1` (centres undefined), the result was inactive.

As to `COc1ccc(NS(=O)(=O)c2cc(C)ccc2NC(=O)c2cc(C)oc2C)cc1`, the result was inactive.

As to `Cc1cc2oc(=O)cc(CSc3nc(N)cc(N)n3)c2cc1C`, the call was inactive.

For `O=C(CSc1nncs1)Nc1ccc2c(c1)OCCO2`, the result was inactive.

Consider `CCOc1ccc(OCc2ccc(C(=O)N3CCc4ccccc4C3)o2)cc1`, for which the call was inactive.

`Cc1cc(C(=O)NCc2cccs2)cs1`: the compound was called inactive.

On to `COc1ccc2[nH]c(S(=O)Cc3ncc(C)c(OC)c3C)nc2c1` (centres undefined), for which the compound was classed as inactive.

With `Cc1ccc(C(C)C)c(OCC(=O)Nn2c(=O)[nH]c3ccccc3c2=O)c1`, the outcome was inactive.

As for `O=C(NC1CC1)C1=NOC(CNc2ncc(C(F)(F)F)cc2Cl)C1` (centres undefined), the compound was called inactive.

With `O=C(Cc1n[nH]c(=O)c2ccccc12)OCC(=O)c1ccc2c(c1)OCCO2`, the outcome was inactive.

Regarding `c1ccc(Cc2nnc(-c3ccccc3)o2)cc1`, the compound was called inactive.

On to `CC(C)Cc1oc(C(=O)O)cc1CN1CCOCC1`, for which the compound was classed as inactive.

In the case of `COc1ccc(NC(=O)CN2CCCCC2)c([N+](=O)[O-])c1`, the outcome was inactive.

In the case of `Oc1ccccc1CN1CCCN(Cc2ccccc2O)C1`, the call was inactive.

Regarding `CC(C)(C)c1ccc(C(=O)NC(=S)NCc2cccnc2)cc1`, the outcome was inactive.

On to `O=C(Nc1nc2cc3c(cc2s1)OCO3)C1=COCCO1`, for which the compound was called inactive.

As to `CCOc1ccc(CSC(CC(=O)O)C(=O)O)cc1` (centres undefined), the result was inactive.

With `O=C(CSc1ncnc2ccccc12)Nc1cc(S(=O)(=O)N2CCCCC2)ccc1Cl`, the outcome was inactive.

In the case of `Cc1ccc(CCNC(=O)C2CCN(S(=O)(=O)N3CCCC3)CC2)cc1`, the compound was classed as inactive.

Regarding `N#Cc1ccc(COC(=O)c2ccc3c(=O)[nH]c(CN4CCOCC4)nc3c2)cc1`, the compound was classed as inactive.

With `COc1ccc(CCNC(=O)c2ccc(CN3CCOCC3)cc2)cc1`, the compound was classed as inactive.

In the case of `COc1ccc(C(=O)Oc2c(CN3CCOCC3)cc(Cl)c3cccnc23)cc1`, the call was inactive.

In the case of `COc1ccc(CN2CCOCC2)cc1Br`, the outcome was inactive.

Regarding `COc1ccc(C2C(C(=O)c3cccs3)=C(O)C(=O)N2c2nnc(C)s2)cc1OC` (centres undefined), the compound was called inactive.

For `CCC(CC)C(=O)Nc1cccc(C(=O)N2CCCC2)c1`, the result was inactive.

Consider `c1ccn2c(CNc3ncnc4sccc34)nnc2c1`, for which the outcome was inactive.

In the case of `Cc1cc(C)c2cc(CN(Cc3cccnc3)C(=O)c3ccc(F)cc3)c(Cl)nc2c1`, the outcome was inactive.

`c1ccc(C2(CNc3ccccn3)CCCC2)cc1`: the result was inactive.

For `O=c1[nH]c(CSc2ncc(-c3ccc(F)cc3)n2Cc2ccco2)nc2ccccc12`, the result was inactive.

As for `CC(C)(C)C1CCC2(CC1)Nc1cccc3cccc(c13)N2`, the call was inactive.

Take `CCn1c2ccccc2c2cc(NC(=O)C(C)Oc3ccccc3)ccc21` (centres undefined): the outcome was inactive.

As for `COc1cccc(N(C(=O)c2ccco2)c2nc(-c3sc(NC(=O)c4ccco4)nc3C)cs2)c1`, the compound was classed as inactive.

As for `Cc1ccc(Nc2nc(N)nc(CC#N)n2)cc1`, the call was inactive.

Take `CCCCCC(=O)Nc1ccc2ccccc2c1`: the outcome was inactive.

`C/C(CC(=O)Nc1ccc(Cl)c(C(F)(F)F)c1)=N\NC(=O)c1cccc(O)c1`: the result was inactive.

As to `CC1CC(C)CN(CCCNC(=O)C2CCC(=O)N2C2CCCC2)C1` (centres undefined), the outcome was inactive.

For the compound `Cc1ccc(NC2CC(=O)N(Cc3ccccc3)C2=O)cc1` (centres undefined), the compound was called inactive.

As to `Cc1ccc(-n2nc(-c3ccc(N)cc3)cc2N)cc1`, the compound was classed as inactive.

`CC(C)=CCN1CCN(Cc2ccoc2)CC1CCO` (centres undefined): the compound was classed as inactive.

Take `O=C(CCCN1Cc2ccccc2C1)c1ccc(F)cc1`: the compound was called inactive.

As for `CCOc1ccc(/C=C/C(=O)Nc2ccc(OC)cc2[N+](=O)[O-])cc1`, the call was inactive.

Take `O=C(CSc1nc2ccccc2[nH]1)Nc1ccc(F)c(F)c1`: the call was inactive.

For the compound `O=C(CNc1ccccc1)Nc1ccc(F)cc1`, the outcome was inactive.

Consider `COc1ccc(NC(=O)ON=C2c3ccccc3-c3ccccc32)cc1`, for which the call was inactive.

For `Cc1ccc(-c2cc(-c3ccc(Cl)cc3)c(C#N)c(N)n2)o1`, the compound was called inactive.

With `O=C1CCc2cc(S(=O)(=O)N3CCN(c4cccc(Cl)c4)CC3)ccc2N1`, the result was inactive.

Consider `CCNC(=S)NNC(=O)c1ccc(OC(F)F)cc1`, for which the call was inactive.

As to `Cc1ccc(NC(NC(=O)c2ccccn2)C(Cl)(Cl)Cl)cc1` (centres undefined), the call was inactive.

Turning to `S=C(Nc1ccc(Cl)c(Cl)c1)N1CCOCC1`, the outcome was inactive.

For `COC(=O)CCC(=O)Nc1ccc(Cl)c(Cl)c1`, the compound was called inactive.
